Experimental data from PubChem BioAssay (NCI).
About 83,000 compounds went through this panel and 20% of them were active in at least one assay; those are over-represented in the sample as a whole.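 Testing used 96-well plates and a 48-hour single-concentration exposure. Example: -40 means 40% of the starting cells died.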 Unmarked numbers belong to inactive results. Active and inactive are the calls of the source. The calls were made as follows: active = growth percent below 10; inactive = the rest.

Tests used:
Experiment in all cases: NCI-60 one-dose screen, 48 h (100 = growth as untreated, 0 = no growth, -100 = all killed)
DU-145 prostate = settings: 10 µM
K-562 leukemia = settings: 10 µM
MDA-MB-231 breast = settings: 10 µM
RXF 393 renal = settings: 10 µM
SF-268 CNS = settings: 10 µM
SF-295 CNS = settings: 10 µM
SF-539 CNS = settings: 10 µM
UACC-257 melanoma = settings: 10 µM
M14 melanoma = settings: 10 µM
HCT-15 colon = settings: 10 µM
HT29 colon = settings: 10 µM
SNB-75 CNS = settings: 10 µM
U251 CNS = settings: 10 µM
PC-3 prostate = settings: 10 µM
UACC-62 melanoma = settings: 10 µM unless noted
LOX IMVI melanoma = settings: 10 µM
SK-MEL-28 melanoma = settings: 10 µM
MALME-3M melanoma = settings: 10 µM
SK-MEL-5 melanoma = settings: 10 µM
SNB-19 CNS = settings: 10 µM

| SMILES | growth (DU-145 prostate) | growth (K-562 leukemia) | growth (MDA-MB-231 breast) | growth (RXF 393 renal) | growth (SF-268 CNS) | growth (SF-295 CNS) | growth (SF-539 CNS) | growth (UACC-257 melanoma) | growth (M14 melanoma) | growth (HCT-15 colon) | growth (HT29 colon) | growth (SNB-75 CNS) | growth (U251 CNS) | growth (PC-3 prostate) | growth (UACC-62 melanoma) | growth (LOX IMVI melanoma) | growth (SK-MEL-28 melanoma) | growth (MALME-3M melanoma) | growth (SK-MEL-5 melanoma) | growth (SNB-19 CNS) |
| --- | --- | --- | --- | --- | --- | --- | --- | --- | --- | --- | --- | --- | --- | --- | --- | --- | --- | --- | --- | --- |
| C=CCc1cc(C(C)=O)cc(OC)c1O | 105% | 107% | 92.1% | 95.5% | 96.8% | 119% | 125% | 99% | 105% | 119% | 108% | 89.2% | 103% | 106% | 97.8% | 100% | 110% | – | – | – |
| CC1(C)S(=O)(=O)OCCOS1(=O)=O | 107% | 100% | – | 114% | – | 97.7% | 100% | 82.2% | – | 101% | 105% | 98.7% | 95% | 100% | 92.3% | 95.2% | 112% | 94.5% | 93.6% | – |
| O=S(=O)(O)c1ccc(Cl)c(Cl)c1 | 120% | 105% | 108% | 132% | 113% | 112% | 107% | 124% | 101% | 107% | 109% | 91.6% | 105% | 94.1% | 99% | 91.8% | 112% | – | 107% | 101% |
| CN(C)CCN(C)CC(C)(C)C(=O)/C=C/c1ccc(Cl)cc1 | 6.16% (active) | 4.79% (active) | – | -82.8% (active) | – | 20.5% | -25.9% (active) | 23.1% | -64.4% (active) | -66.4% (active) | -16.7% (active) | 12.2% | -1.73% (active) | -4.75% (active) | -46.4% (active) | -96.4% (active) | -11.2% (active) | -27.7% (active) | -24.9% (active) | – |
| C/C(O)=C(\C=N\C(N)=S)C(=O)Nc1ccccc1 | 109% | 107% | 92.2% | 107% | 101% | 110% | 114% | 97.7% | 105% | 110% | 101% | 88.1% | 97.4% | 93.5% | 96.8% | 96.7% | 116% | – | 97.6% | 100% |
| Nc1ncnc2c1nc(N)n2C1OC(CO)C(O)C1O (stereo not given) | -21.8% (active) | 19.3% | -16.9% (active) | -59.6% (active) | -57.8% (active) | -70.2% (active) | -94.4% (active) | -56.6% (active) | -85.6% (active) | -7.88% (active) | -4.96% (active) | -75.8% (active) | 2.54% (active) | -11.7% (active) | -68.3% (active) | -80.3% (active) | -48.1% (active) | – | -87.6% (active) | -16.5% (active) |
| Cc1cc(N2CCC(N3CCCC3)CC2)nc(/N=C(\N)Nc2ccc(Cl)c(Cl)c2)n1 | 16.3% | -44.4% (active) | -58.1% (active) | -69.7% (active) | -4.09% (active) | -96.2% (active) | -84.7% (active) | -78.5% (active) | -85.9% (active) | -12.7% (active) | -44.6% (active) | -60.3% (active) | -71.8% (active) | 82.6% | -82.9% (active) | -90.8% (active) | -75% (active) | – | -94% (active) | 90.7% |
| CC(=O)NC(N)=S | 107% | 121% | 115% | 105% | 110% | 101% | 107% | 101% | 127% | 109% | 97.7% | – | 105% | 92.6% | – | – | – | – | 107% | 101% |
| Cc1ccc(C)n1-c1ccsc1C(=O)NNC(=O)C(Cl)Cl | 109% | 97.8% | – | 114% | – | 101% | 102% | 98.2% | 106% | 103% | 106% | 104% | 107% | 88.5% | 93.4% | 81.7% | 112% | 93.2% | 94.8% | – |
| CC1C(=O)c2ccccc2CC1C(=O)O (stereo not given) | 135% | 103% | 109% | 120% | 130% | – | 101% | 92.8% | 113% | 115% | – | 82.2% | 97.1% | 97.6% | 116% | 92.4% | 114% | – | 100% | 128% |
| Cc1ccc(/C=C2\SC(=S)N(c3ccc(F)cc3)C2=O)o1 | 95.5% | 77.8% | – | 75% | – | 73% | 73.9% | 102% | 87.5% | 88.1% | 70.6% | 24.7% | 61% | 96.1% | 85.2% | 68.8% | 100% | 77% | 88.2% | – |
| COC(=O)Nc1nc2ccc(C(=O)c3cccs3)cc2[nH]1 | -1.55% (active) | – | 24% | 44.9% | 36.9% | -9.66% (active) | 10.3% | 56% | 3.53% (active) | 10.8% | 2.02% (active) | 32.8% | 16.6% | 22.7% | 34.2% | 28.4% | – | 36.2% | -21.1% (active) | 29.9% |
| CN(C)c1ccc(CNC(C(=O)c2ccccc2)c2ccccc2)cc1 (stereo not given) | – | 94.8% | 107% | – | 96.9% | 98.1% | 111% | 94.9% | 114% | 96.9% | 82.6% | 90.4% | 94.1% | 85.7% | 99.2% | 95.1% | 94.2% | 94.2% | 56.2% | 107% |
| CC(=O)C1CCCCC1 | 111% | – | 102% | 99.1% | 107% | 92.4% | 111% | – | – | 95% | 104% | 87.1% | – | 96.8% | 103% | 99.9% | 102% | 107% | 99.9% | 100% |
| O=C(O)c1cccc([N+](=O)[O-])c1O | 109% | 106% | 103% | – | 106% | 90.8% | 114% | 107% | 94.1% | – | 101% | 96.1% | 101% | 107% | – | 95.1% | 116% | – | 105% | 99.1% |
| Cc1nc2ccccc2c2nnc(SCC(=O)N(Cc3ccccc3)c3ccccc3)n12 | – | 85.9% | 92.1% | – | 94.6% | 88.2% | 99.2% | 92.8% | 119% | 90.4% | 96.1% | 90.4% | 98% | 84.1% | – | 91.6% | 109% | – | 45.1% | 102% |
| c1ccc(/C(=N\N=C(/c2ccccc2)c2cccs2)c2cccs2)cc1 | 105% | 83.6% | – | 108% | 97% | 95.8% | 111% | 106% | – | 92.4% | 95.4% | 89% | 103% | 99.8% | – | 88.4% | 108% | – | 101% | – |
| Nc1ccc(CC(=O)O)c(N)c1 | – | 104% | 103% | 102% | 94% | 104% | 102% | 101% | – | 106% | 107% | 93.1% | 101% | 101% | 93.3% | 101% | 101% | 94.3% | 99.2% | 97% |
| CCn1c(=O)n(C)c2c(=O)n(C)c(=O)n(C)c21 | – | 107% | 110% | 109% | – | – | 106% | 99% | 101% | 106% | 101% | 97.1% | 99.3% | 97.4% | 107% | 96.4% | 118% | – | 103% | 102% |
